Data on 13 molecules can be found in PubChem BioAssay (EPA / NIEHS).

Assay [1] can be described thus: CCTE_Mundy_HCI_Cortical_Synap_Neur_Matur_NeuriteSpotCountPerNeuriteLength: CCTE's Synaptogenesis and Neurite Maturation Assay in rat cortical cells for Neurite Spot Count per Neurite Length, Mundy Lab (AID 2284210). The method, boiled down:
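Rat primary cortical cultures, glia arrested with AraC at DIV 5, were dosed with media change at DIV 7 and fixed at DIV 12. Synaptophysin puncta per MAP2-labelled neurite length were quantified by high-content imaging versus DMSO.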

A short description of assay [2]: CCTE_Mundy_HCI_Cortical_Synap_Neur_Matur_BPCount: CCTE's Synaptogenesis and Neurite Maturation Assay in rat cortical cells for Branch Point Count, Mundy Lab (AID 2284211). A digest of the protocol: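 Rat primary cortical cultures, AraC added DIV 5; chemicals dosed DIV 7 through DIV 12. Fixed cells stained for MAP2, synaptophysin and Hoechst; neurite branch points counted by automated high-content imaging, fitted relative to DMSO.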

Assay [3] is described as follows: CCTE_Mundy_HCI_Cortical_NOG_NeuriteCount: CCTE's Neurite Outgrowth Assay in rat cortical cells for Neurite Count, Mundy Lab (AID 2284212).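 Further: cells fixed about two days after chemical exposure began.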 A digest of the protocol: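 Neurite number per cell from high-content imaging of betaIII-tubulin immunostaining, with Hoechst nuclear counterstain.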
The nature of assay [4]: CCTE_Mundy_HCI_Cortical_NOG_NeuriteLength: CCTE's Neurite Outgrowth Assay in rat cortical cells for Neurite Length, Mundy Lab (AID 2284213).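 On AC50: neurites imaged about 48 to 50 h after chemical exposure began.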 The method, boiled down:
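Neurite length was read by high-content imaging of βIII-tubulin-labelled neurites in rat primary cortical cultures. Activity was fitted relative to DMSO.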

Assay [5] in a line: CCTE_Mundy_HCI_Cortical_Synap_Neur_Matur_NeuriteLength: CCTE's Synaptogenesis and Neurite Maturation Assay in rat cortical cells for Neurite Length, Mundy Lab (AID 2284214). The method, boiled down: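 Rat primary cortical cultures, AraC added DIV 5, dosed DIV 7 through DIV 12 […]. Fixed, MAP2/synaptophysin immunostained with Hoechst; neurite length by high-content imaging, fitted in positive direction versus DMSO.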

Assay [6] is described as follows: CCTE_Mundy_HCI_Cortical_Synap_Neur_Matur_NeuriteSpotCountPerNeuron: CCTE's Synaptogenesis and Neurite Maturation Assay in rat cortical cells for Neurite Spot Count per Neuron Count, Mundy Lab (AID 2284215). A digest of the protocol: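 Rat primary cortical cells received AraC at DIV 5, then chemicals with a media change at DIV 7, and were fixed at DIV 12. Synaptophysin puncta on MAP2-stained neurites per neuron were counted by high-content imaging, fitted relative to DMSO.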

Assay [7] can be described thus: TAMU_PeakParms_SingleDonor1434_Chronotropy: Texas A&M University (TAMU) 1.5-hr Human Induced Pluripotent Stem Cell (iPSC)-derived Cardiomyocytes Calcium (Ca+2) Flux Assay for Cardiotoxicity: Chronotropy (changes in peak frequency) (AID 2284217). The settings on record: actives raise or lower the signal. The method, boiled down: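 iPSC-derived cardiomyocytes (single donor 1434) dosed at 0.2, 1, 10 and 100 uM in 0.5% DMSO for 1.5 h at 37C; Ca2+ dye fluorescence gave average beat frequency. Zero-beat points removed; bidirectional fit versus DMSO, POD as EC05.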

The nature of assay [8]: IUF_NPC1b_proliferation_BrdU_72hr: Leibniz Research Institute for Environmental Medicine (IUF) 72-hour Neural Progenitor Cell Bromodeoxyuridine (BrdU) Proliferation Assay (NPC1b) (AID 2284207). A digest of the protocol:
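hNPC spheres (primary, GW 16-19 fetal cortex), single sphere/well, EGF+FGF medium; 72 h compound, no renewal; BrdU pulse last 16 h; luminescent ELISA; activity vs DMSO baseline; growth-factor withdrawal as positive control.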

Assay [9] can be described thus: IUF_NPC1a_proliferation_area_72hr: Leibniz Research Institute for Environmental Medicine (IUF) 72-hour Neural Progenitor Cell Proliferation Area Assay (NPC1a) (AID 2284208). A digest of the protocol: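 Read-out: increase in sphere area over 72 h by automated phase-contrast imaging, fitted in positive direction versus DMSO baseline. One hNPC sphere (0.25-0.35 mm) per well in EGF/FGF medium; growth-factor withdrawal served as positive control.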

The nature of assay [10]: IUF_NPC1_viability_72hr: Viability Assessment at 72 hours in the Leibniz Research Institute for Environmental Medicine (IUF) Neural Progenitor Cell Proliferation Assay (NPC1) (AID 2284209). A digest of the protocol: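 Single spheres (0.25-0.35 mm) of human fetal cortex-derived neural progenitor cells were grown in proliferation medium with EGF and FGF at 37C and 5% CO2. They were exposed for 72 h without renewal, and viability was read by alamar blue resorufin fluorescence.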

Activity calls are given as the source filed them. How the source made its calls: active means hit-call score of the fitted dose curve at least 0.9, where 1 is the maximum; inactive means score below 0.9.

For `CC1(C)C(C=C(Cl)Cl)C1C(=O)OCc1cccc(Oc2ccccc2)c1` (stereo not drawn), the molecule was classed as inactive in assay [1] and in [7]. The concentration at half-maximal activity (AC50) in assay [2] is 8.52 µM (active); in [3] it was 78.2 µM (active); in assay [4] it was 83.7 µM (active); in [5], 8.65 µM (active); in assay [6] it was 8.69 µM (active).
As to `c1ccc2[nH]c(-c3cscn3)nc2c1`, in assay [7], the AC50 is 9.92 µM (active).
On to `CC(C)(c1ccc(O)cc1)c1ccc(O)cc1`, for which the AC50 was 4.92 µM (active) in assay [8], 50 µM (active) in assay [5], 50 µM (active) in assay [6] and 50 µM (active) in [7]. In addition, the molecule was classed as inactive in [9], in [10], in [1] and in assay [4].
Turning to `S=C([S-])NCCNC(=S)[S-].[Mn+2]`, the result in [8], in assay [9], in [10], in assay [1], in [4] and in assay [5] was inactive. In addition, the result in assay [6] was inactive.
Turning to `Cc1nn(C)c(Oc2ccccc2)c1C=NOCc1ccc(C(=O)OC(C)(C)C)cc1`, the AC50 was 5.15 µM (active) in assay [8]; 0.0215 µM (active) in assay [9]; 0.00339 µM (active) in assay [1]; 0.00291 µM (active) in assay [2]; 0.0196 µM (active) in [3]; 0.0155 µM (active) in [4]. Besides, the values for the AC50 in [5] and in assay [6] were 0.00265 µM (active) and 0.00181 µM (active), respectively. In assay [10], the molecule was called inactive.
For `C#CCOC(=O)[C@@H](C)Oc1ccc(Oc2ncc(Cl)cc2F)cc1`, the call in assay [8], in assay [10], in assay [1], in assay [2], in assay [3] and in assay [4] was inactive. The outcome in assay [5] and in [6] was inactive. The AC50 in assay [9] is 26.6 µM (active).
In the case of `COCCO`, the outcome in assay [7] was inactive.
For the molecule `CSC(=O)c1cccc2nnsc12`, the AC50 in assay [8] was 0.796 µM (active). For the same molecule, the call in [9], in [10], in assay [1], in assay [2], in assay [3] and in assay [4] was inactive. Also, the molecule was classed as inactive in [5] and in [6].
For `CCN(CC)C(=O)c1cccc(C)c1`, the AC50 in assay [8] is 92.7 µM (active). Besides, the molecule was classed as inactive in [9], in assay [10], in assay [1], in [2], in assay [3] and in [4]. The molecule was classed as inactive in assay [5] and in assay [6].
For the molecule `CC(=O)[C@H]1CC[C@H]2[C@@H]3CCC4=CC(=O)CC[C@]4(C)[C@H]3CC[C@]12C`, the outcome in assay [7] was inactive.
For `O=C(O)c1ccccc1`, the molecule was classed as inactive in assay [8], in assay [9], in assay [10], in assay [1], in [2] and in assay [3]. The call in assay [4], in assay [5], in assay [6] and in assay [7] was inactive.
With `S=C(S)NCCNC(=S)S.[Mn+2].[S-]C([S-])=NCCN=C([S-])[S-].[Zn+2]`, the call in assay [8], in assay [9], in assay [10], in [1], in [2] and in assay [3] was inactive. For the same molecule, the molecule was classed as inactive in [4], in assay [5] and in assay [6].
Consider `CCCN(CCC)C(=O)SCC`, for which the result in assay [8], in assay [9], in [10], in assay [1], in assay [2] and in assay [4] was inactive. The outcome in [5] and in assay [6] was inactive.
